The text below walks through data of PubChem BioAssay (NCI).

This is part of a sample that, as a whole, favours compounds with a hit. Of some 79,000 tested, about 15% had one in any assay. A number with no mark means an inactive call. The source made the active and inactive calls. Rule as the data show it: active = growth inhibition above about 70%; inactive = the rest.

One experiment in a line: NCI Yeast Anticancer Drug Screen. Data for the bub3 strain (AID 167). The note with it: S. cerevisiae bub3 mutant strain, at 50.0 µM, active compounds read high. The method, boiled down:
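Part of a panel of yeast mutants defective in DNA damage repair or cell cycle regulation. Each strain is grown with compound, and inhibition is calculated relative to solvent-treated cultures.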
As to `COC(=O)[C@H]1O[C@H]1c1ccncc1`, the growth inhibition was 6.2%.
`O=[N+]([O-])c1ccc(NSc2ccccc2)cc1`: the growth inhibition was 91.3% (active).
On the same count and under the same terms, under `OCCOCCO[P+]1(OCCOCCO)n2c3ccc2C(c2ccccc2)=C2C=CC(=N2)C(c2ccccc2)=c2ccc(n21)=C(c1ccccc1)C1=NC(=C3c2ccccc2)C=C1` stands 89% (active).
Take `NCCSC1(O)C(=O)c2ccccc2-c2ccccc21` (stereo not given): the growth inhibition was 97.8% (active).
As to `C/C=C(\C)C(=O)O[C@@H]1CC(C)(C)CC2C3=CCC4[C@]56CC[C@](O)(OC5)C(C)(C)C6CC[C@@]4(C)C3(C)CC[C@]21C(=O)O` (stereo not given in full), the growth inhibition was 81.8% (active).
Take `CSC(=S)NN=C1CCCCC1`: the growth inhibition was 93.7% (active).
In the case of `O=C1c2ccccc2C(O)(C#Cc2ccccc2)c2cnccc21` (stereo not given), the growth inhibition was 98.2% (active).
Consider `CCCCCC(CCCCC)C(=O)O`, for which the growth inhibition is 66.2%.
In the case of `CC(C)(N=Nc1ccc([N+](=O)[O-])cc1)[N+](=O)[O-]`, the growth inhibition was 47.4%.
For the compound `CCCCCCCCCCCCCC(=O)N1CCOCC1`, the growth inhibition is 99.6% (active).
Take `CCOc1ccccc1-c1nc2c(s1)C(=O)c1ccccc1C2=O`: the growth inhibition was 92.3% (active).
As to `c1ccc2c(c1)C[n+]1ccc3ccccc3c1-c1c3ccccc3cc[n+]1C2`, the growth inhibition is 7.85%.
`Nc1cc2c(c[n+](CCCCCCCCCC[n+]3cc4c5ccccc5c(N)cc4c4ccccc43)c3ccccc23)c2ccccc12`: the growth inhibition was 81% (active).
With `Cc1ccc(N=C(N)NN=C(c2ccc(Cl)cc2)c2ccc(Cl)cc2)cc1`, the growth inhibition was 97.2% (active).
For the compound `O/N=C(/C[n+]1csc2ccccc21)c1ccccc1`, the growth inhibition was 76.8% (active).
As for `COc1ccc(C2Oc3c(cccc3OC)C=C2[N+](=O)[O-])cc1` (stereo not given), the growth inhibition is 45.2%.
Turning to `O=C(O)c1c2c(cc3c1CC1(Cc4cc5c(cc4C1=O)CCC5)C3)CCC2` (stereo not given), the growth inhibition was 87.2% (active).
The same measure, in the same setting: for `CSc1ncnc2ncn(C3OC(CO)C(O)C3O)c12` (stereo not given) the value was -0.75%; for `CC1SC(=S)N(c2ccc(Cl)cc2)C1=O` (stereo not given), 85.5% (active); for `CCOC(=O)C(C(C)=O)C1=C(Cl)C(=O)c2ccccc2C1=O` (stereo not given), 97.5% (active).
Same read-out and setting: for `CC(C)(C)c1cc(C(O)(C(F)(F)F)C(F)(F)F)c(S)c(C(O)(C(F)(F)F)C(F)(F)F)c1` the value was 99% (active); for `O=[N+]([O-])C1C(c2ccccc2)CC=CC1N1CCCC1` (stereo not given), 97.3% (active); for `COc1ccc2nc3cc(Cl)ccc3c(NCCNc3c4ccc(Cl)cc4nc4ccc(OC)cc34)c2c1`, 99.2% (active).
The same measure, in the same setting: under `CCN(CC)CCNc1nc(N)c2nc(-c3ccccc3)c(-c3ccccc3)nc2n1` stands 61.7%; under `CC(=O)OCC(=O)[C@@]1(O)CC[C@H]2[C@@H]3CCC4=CC(=O)C=C[C@]4(C)[C@@]3(F)[C@@H](O)C[C@@]21C`, 17.6%; under `O=Cc1cc(S(=O)(=O)c2ccc(O)c(C=O)c2)ccc1O`, 99% (active).
As for `OCc1cccc2c1Oc1ccccc1S2`, the growth inhibition was -37.5%.
`O=C(CCN1CCCC1)c1ccc(Oc2ccc(F)cc2)cc1`: the growth inhibition was 49.4%.
With `Cc1ccccc1N1CCN(c2c3c(nc4ccccc24)CCCCC3)CC1`, the growth inhibition was 97.5% (active).
Same read-out and setting: under `CNC(Cc1ccccc1)c1ccc(OC)c2ccccc12` (stereo not given) stands 51.7%; under `CCCCN(CCCC)Cc1ccc(NC(C(=O)c2ccccc2)c2ccccc2)cc1` (stereo not given), 90.5% (active); under `CCS(=O)(=O)/C=C(\C#Cc1ccccc1)c1ccccc1`, 87.5% (active).
The same measure, in the same setting: for `CN(C)c1c([N+](=O)[O-])cc(N2C(=O)C=CC2=O)cc1[N+](=O)[O-]` the value was 92.3% (active); for `CNC(=N)c1ccc(NC(=N)c2ccc(NC(=O)c3ccc(C(=O)Nc4ccc(C(=N)Nc5ccc(C(=N)NC)cc5)cc4)cc3)cc2)cc1`, 46.6%.
For the compound `O=[N+]([O-])c1ccc(-c2nc3ccc(F)cc3[nH]2)o1`, the growth inhibition was 99.7% (active).
Regarding `CCCCCCC(=O)CC(SCCN)c1ccccc1Cl` (stereo not given), the growth inhibition is 98.9% (active).
Same read-out and setting: for `O=C(CC(c1ccccc1Cl)C(C(=O)O)c1ccccc1)c1ccccc1` (stereo not given) the value was 43.6%.
With `CC([N+](=O)[O-])C1(O)C(=O)c2cccc3cccc1c23` (stereo not given), the growth inhibition was 68.8%.
As for `CC(=O)N(C1=C(Cl)C(=O)c2ccccc2C1=O)c1ccc(Cl)cc1`, the growth inhibition was 79.8% (active).
Turning to `CCOC(=N)CCCSSc1ccc(N=[N+]=[N-])cc1`, the growth inhibition was 98.8% (active).

The nature of the next experiment: NCI Yeast Anticancer Drug Screen. Data for the mlh1 rad18 strain (AID 175). The note with it: S. cerevisiae mlh1 rad18 strain growth inhibition; at 5.0 µM (retest, dose inferred, filed as 0.5); active compounds read high. In short, it runs like this:
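Vehicle-treated cultures served as the reference for growth inhibition in a yeast strain carrying DNA damage repair alterations exposed to each compound.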
With `COC(=O)[C@H]1O[C@H]1c1ccncc1`, the growth inhibition is 0%.
Turning to `O=[N+]([O-])c1ccc(NSc2ccccc2)cc1`, the growth inhibition was 6%.
Consider `OCCOCCO[P+]1(OCCOCCO)n2c3ccc2C(c2ccccc2)=C2C=CC(=N2)C(c2ccccc2)=c2ccc(n21)=C(c1ccccc1)C1=NC(=C3c2ccccc2)C=C1`, for which the growth inhibition was 97% (active).
Regarding `NCCSC1(O)C(=O)c2ccccc2-c2ccccc21` (stereo not given), the growth inhibition was 57%.
Still for that read-out and setting: under `C/C=C(\C)C(=O)O[C@@H]1CC(C)(C)CC2C3=CCC4[C@]56CC[C@](O)(OC5)C(C)(C)C6CC[C@@]4(C)C3(C)CC[C@]21C(=O)O` (stereo not given in full) stands 69%.
In the case of `CSC(=S)NN=C1CCCCC1`, the growth inhibition was 55%.
In the case of `O=C1c2ccccc2C(O)(C#Cc2ccccc2)c2cnccc21` (stereo not given), the growth inhibition was -5%.
As to `CCCCCC(CCCCC)C(=O)O`, the growth inhibition was -1%.
With `CC(C)(N=Nc1ccc([N+](=O)[O-])cc1)[N+](=O)[O-]`, the growth inhibition was 23%.
For `CCCCCCCCCCCCCC(=O)N1CCOCC1`, the growth inhibition was 7%.
On to `CCOc1ccccc1-c1nc2c(s1)C(=O)c1ccccc1C2=O`, for which the growth inhibition was 94% (active).
As for `c1ccc2c(c1)C[n+]1ccc3ccccc3c1-c1c3ccccc3cc[n+]1C2`, the growth inhibition is 7%.
`Nc1cc2c(c[n+](CCCCCCCCCC[n+]3cc4c5ccccc5c(N)cc4c4ccccc43)c3ccccc23)c2ccccc12`: the growth inhibition was 63%.
Same read-out and setting: for `Cc1ccc(N=C(N)NN=C(c2ccc(Cl)cc2)c2ccc(Cl)cc2)cc1` the value was 5%; for `O/N=C(/C[n+]1csc2ccccc21)c1ccccc1`, 1%.
Take `COc1ccc(C2Oc3c(cccc3OC)C=C2[N+](=O)[O-])cc1` (stereo not given): the growth inhibition is 33%.
Consider `O=C(O)c1c2c(cc3c1CC1(Cc4cc5c(cc4C1=O)CCC5)C3)CCC2` (stereo not given), for which the growth inhibition was 55%.
Consider `CSc1ncnc2ncn(C3OC(CO)C(O)C3O)c12` (stereo not given), for which the growth inhibition is -7%.
The same measure, in the same setting: for `CC1SC(=S)N(c2ccc(Cl)cc2)C1=O` (stereo not given) the value was 3%; for `CCOC(=O)C(C(C)=O)C1=C(Cl)C(=O)c2ccccc2C1=O` (stereo not given), 84% (active).
Take `CC(C)(C)c1cc(C(O)(C(F)(F)F)C(F)(F)F)c(S)c(C(O)(C(F)(F)F)C(F)(F)F)c1`: the growth inhibition is 4%.
Still for that read-out and setting: under `O=[N+]([O-])C1C(c2ccccc2)CC=CC1N1CCCC1` (stereo not given) stands 7%; under `COc1ccc2nc3cc(Cl)ccc3c(NCCNc3c4ccc(Cl)cc4nc4ccc(OC)cc34)c2c1`, 28%.
For `CCN(CC)CCNc1nc(N)c2nc(-c3ccccc3)c(-c3ccccc3)nc2n1`, the growth inhibition was -5%.
On the same count and under the same terms, for `CC(=O)OCC(=O)[C@@]1(O)CC[C@H]2[C@@H]3CCC4=CC(=O)C=C[C@]4(C)[C@@]3(F)[C@@H](O)C[C@@]21C` the value was -3%; for `O=Cc1cc(S(=O)(=O)c2ccc(O)c(C=O)c2)ccc1O`, 26%.
In the case of `OCc1cccc2c1Oc1ccccc1S2`, the growth inhibition was 4%.
Turning to `O=C(CCN1CCCC1)c1ccc(Oc2ccc(F)cc2)cc1`, the growth inhibition was 30%.
Still for that read-out and setting: under `Cc1ccccc1N1CCN(c2c3c(nc4ccccc24)CCCCC3)CC1` stands -4%; under `CNC(Cc1ccccc1)c1ccc(OC)c2ccccc12` (stereo not given), -2%; under `CCCCN(CCCC)Cc1ccc(NC(C(=O)c2ccccc2)c2ccccc2)cc1` (stereo not given), 22%.
As for `CCS(=O)(=O)/C=C(\C#Cc1ccccc1)c1ccccc1`, the growth inhibition is 6%.
Consider `CN(C)c1c([N+](=O)[O-])cc(N2C(=O)C=CC2=O)cc1[N+](=O)[O-]`, for which the growth inhibition is 80% (active).
Still for that read-out and setting: for `CNC(=N)c1ccc(NC(=N)c2ccc(NC(=O)c3ccc(C(=O)Nc4ccc(C(=N)Nc5ccc(C(=N)NC)cc5)cc4)cc3)cc2)cc1` the value was 87% (active); for `O=[N+]([O-])c1ccc(-c2nc3ccc(F)cc3[nH]2)o1`, 94% (active).
Still for that read-out and setting: under `CCCCCCC(=O)CC(SCCN)c1ccccc1Cl` (stereo not given) stands 1%; under `O=C(CC(c1ccccc1Cl)C(C(=O)O)c1ccccc1)c1ccccc1` (stereo not given), -1%.
Turning to `CC([N+](=O)[O-])C1(O)C(=O)c2cccc3cccc1c23` (stereo not given), the growth inhibition was 26%.
With `CC(=O)N(C1=C(Cl)C(=O)c2ccccc2C1=O)c1ccc(Cl)cc1`, the growth inhibition is 99% (active).
Same read-out and setting: under `CCOC(=N)CCCSSc1ccc(N=[N+]=[N-])cc1` stands -3%.
